This passage reports outcome and AC50 results from PubChem BioAssay (EPA / NIEHS).

Read-out in assay [1]: Low-density lipoprotein receptor (LDLR), LDLR (gene 3949)
The experiment in a line: BSK_CASM3C_LDLR: BioMAP Diversity Plus: CASM3C Assay for Low-density lipoprotein receptor (LDLR) Biomarker Activity (AID 2283045).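 Note: LDLR protein level on the cell surface quantified by ELISA.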 Particulars: primary human coronary artery smooth muscle cells; actives raise or lower the signal.

Read-out in assay [2]: Monocyte Chemoattractant Protein-1 (MCP1), CCL2 (gene 6347)
The experiment in a line: BSK_CASM3C_MCP1: BioMAP Diversity Plus: CASM3C Assay for Monocyte Chemoattractant Protein-1 (MCP1) Biomarker Activity (AID 2283046).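 Note: MCP-1 level quantified by ELISA 24 h after dosing.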 To be noted: primary human coronary artery smooth muscle cells; actives raise or lower the signal.

A short description of assay [3]: BSK_CASM3C_Proliferation: Cell Proliferation Assessment in the BioMAP Diversity Plus: CASM3C Assay (AID 2283047).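 Note: sulforhodamine B total protein stain as relative cell number at 560 nm; sub-confluent cells exposed 48 h before staining; fitted both ways against DMSO so gain or loss of cell number.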 To be noted: primary human coronary artery smooth muscle cells.
Read-out in assay [4]: Monokine induced gamma interferon (MIG), CXCL9 (gene 4283)
In words: BSK_CASM3C_MIG: BioMAP Diversity Plus: CASM3C Assay for Monokine induced gamma interferon (MIG) Biomarker Activity (AID 2283048).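 Note: MIG protein level measured by ELISA.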 Particulars: primary human coronary artery smooth muscle cells; actives raise or lower the signal.

Read-out in assay [5]: serum amyloid A (SAA), SAA1 (gene 6288)
In words: BSK_CASM3C_SAA: BioMAP Diversity Plus: CASM3C Assay for serum amyloid A (SAA) Biomarker Activity (AID 2283049).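 Note: SAA protein level quantified by ELISA.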 Particulars: primary human coronary artery smooth muscle cells; actives raise or lower the signal.

A short description of assay [6]: BSK_CASM3C_SRB: Viability Assessment in the BioMAP Diversity Plus: CASM3C Assay (AID 2283050).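 Note: total protein by SRB staining as cytotoxicity measure in parallel cultures.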 To be noted: primary human coronary artery smooth muscle cells.
Read-out in assay [7]: Thrombomodulin, THBD (gene 7056)
In words: BSK_CASM3C_Thrombomodulin: BioMAP Diversity Plus: CASM3C Assay for Thrombomodulin Biomarker Activity (AID 2283051).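 Note: thrombomodulin protein level measured by ELISA 24 h after dosing.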 Particulars: primary human coronary artery smooth muscle cells; actives raise or lower the signal.

Read-out in assay [8]: Tissue Factor, F3 (gene 2152)
In words: BSK_CASM3C_TissueFactor: BioMAP Diversity Plus: CASM3C Assay for Tissue Factor Biomarker Activity (AID 2283052).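 Note: cell surface tissue factor protein level read by ELISA.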 To be noted: primary human coronary artery smooth muscle cells; actives raise or lower the signal.

Read-out in assay [9]: Interferon-gamma inducible Protein 10 (IP10), CXCL10 (gene 3627)
In words: BSK_hDFCGF_IP10: BioMAP Diversity Plus: hDFCGF Assay for Interferon-gamma inducible Protein 10 (IP10) Biomarker Activity (AID 2283053). Particulars: primary human foreskin fibroblasts; actives raise or lower the signal. In short, it runs like this: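 Human foreskin fibroblast primary cells (hDFCGF system) were dosed with chemical and assayed at 24 h; IP-10 measured by ELISA. Activity fitted bidirectionally relative to DMSO negative control as baseline.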

Read-out in assay [10]: Urokinase-type plasminogen activator receptor (uPAR), PLAUR (gene 5329)
The experiment in a line: BSK_CASM3C_uPAR: BioMAP Diversity Plus: CASM3C Assay for Urokinase-type plasminogen activator receptor (uPAR) Biomarker Activity (AID 2283054).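 Note: cell-surface uPAR protein level quantified by ELISA.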 To be noted: primary human coronary artery smooth muscle cells; actives raise or lower the signal.

Read-out in assay [11]: Vascular cell adhesion molecule 1 (VCAM1), VCAM1 (gene 7412)
In words: BSK_CASM3C_VCAM1: BioMAP Diversity Plus: CASM3C Assay for Vascular cell adhesion molecule 1 (VCAM1) Biomarker Activity (AID 2283055).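 Note: VCAM-1 protein level quantified by ELISA on the cells.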 To be noted: primary human coronary artery smooth muscle cells; actives raise or lower the signal.

Read-out in assay [12]: Collagen III, COL3A1 (gene 1281)
In words: BSK_hDFCGF_CollagenIII: BioMAP Diversity Plus: hDFCGF Assay for Collagen III Biomarker Activity (AID 2283056). Particulars: primary human foreskin fibroblasts; actives raise or lower the signal. In a few lines: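 Response relative to DMSO, fitted in both directions, reflects ELISA-measured collagen III in human primary skin fibroblasts 24 h after compound addition.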

Read-out in assay [13]: Epidermal growth factor receptor (EGFR), EGFR (gene 1956)
The experiment in a line: BSK_hDFCGF_EGFR: BioMAP Diversity Plus: hDFCGF Assay for Epidermal growth factor receptor (EGFR) Biomarker Activity (AID 2283057). To be noted: primary human foreskin fibroblasts; actives raise or lower the signal. In a few lines: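 Primary human foreskin fibroblasts were exposed to compound for 24 h, after which cell-surface EGFR was quantified by ELISA. Activity was fitted bidirectionally against the DMSO negative control as baseline.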

Read-out in assay [14]: Interleukin-8 (IL8), CXCL8 (gene 3576)
In words: BSK_hDFCGF_IL8: BioMAP Diversity Plus: hDFCGF Assay for Interleukin-8 (IL8) Biomarker Activity (AID 2283058). Particulars: primary human foreskin fibroblasts; actives raise or lower the signal. In a few lines: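 Fibroblast monolayers (human foreskin, hDFCGF) received test chemical for 24 h before ELISA detection of IL-8; either increases or decreases relative to DMSO count as activity.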

The nature of assay [15]: BSK_hDFCGF_Proliferation: Cell Proliferation Assessment in the BioMAP Diversity Plus: hDFCGF Assay (AID 2283059).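 Note: curves fitted for both rise and fall of signal versus DMSO baseline.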 Particulars: primary human foreskin fibroblasts. In short, it runs like this: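 Total protein read at 560 nm after 0.1% SRB staining of TCA-fixed human skin fibroblasts, […]. Activity is fitted in both directions relative to DMSO as baseline.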

Read-out in assay [16]: Macrophage colony-stimulating factor (MCSF), CSF1 (gene 1435)
The experiment in a line: BSK_hDFCGF_MCSF: BioMAP Diversity Plus: hDFCGF Assay for Macrophage colony-stimulating factor (MCSF) Biomarker Activity (AID 2283060). Particulars: primary human foreskin fibroblasts; actives raise or lower the signal. In a few lines: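 fibroblasts (human foreskin, primary), 24 h post-dose; M-CSF by ELISA; bidirectional fit, DMSO = baseline.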

Assay [17] in a line: BSK_hDFCGF_SRB: Viability Assessment in the BioMAP Diversity Plus: hDFCGF Assay (AID 2283061).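 Note: cells exposed to compound for 24 h before the read.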 To be noted: primary human foreskin fibroblasts. In a few lines: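 SRB-based viability read on primary human skin fibroblasts at 24 h: TCA fixation, 0.1% dye, 560 nm. Gain or loss of signal is fitted against the DMSO negative control.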
Read-out in assay [18]: TIMP metallopeptidase inhibitor 1 (TIMP1), TIMP1 (gene 7076)
In words: BSK_hDFCGF_TIMP1: BioMAP Diversity Plus: hDFCGF Assay for TIMP metallopeptidase inhibitor 1 (TIMP1) Biomarker Activity (AID 2283062). Particulars: primary human foreskin fibroblasts; actives raise or lower the signal. In short, it runs like this:
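Bidirectional curve fitting against DMSO baseline yielded this endpoint, based on ELISA detection of TIMP-1 in primary human foreskin fibroblasts exposed to compound for 24 h.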

Read-out in assay [19]: Monokine induced gamma interferon (MIG), CXCL9 (gene 4283)
The experiment in a line: BSK_hDFCGF_MIG: BioMAP Diversity Plus: hDFCGF Assay for Monokine induced gamma interferon (MIG) Biomarker Activity (AID 2283063). To be noted: primary human foreskin fibroblasts; actives raise or lower the signal. In a few lines: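 Endpoint derived by bidirectional fitting relative to DMSO; MIG quantified via ELISA in primary human foreskin fibroblasts harvested 24 h after dosing.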

Read-out in assay [20]: Matrix Metallopeptidase 1 (MMP1), MMP1 (gene 4312)
In words: BSK_hDFCGF_MMP1: BioMAP Diversity Plus: hDFCGF Assay for Matrix Metallopeptidase 1 (MMP1) Biomarker Activity (AID 2283064). Particulars: primary human foreskin fibroblasts; actives raise or lower the signal. In a few lines:
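hDFCGF primary fibroblasts (human foreskin); chemical added; 24 h; MMP1 by ELISA; bidirectional fit vs DMSO.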

Structures are written as SMILES. Activity calls are given as the source filed them. Rule for the calls: active = hit-call score of the fitted dose curve at least 0.9, where 1 is the maximum; inactive = score below 0.9.

`CC(C)c1cccc(C(C)C)c1`: the outcome in [1], in assay [2], in assay [3], in assay [4], in assay [5] and in [6] was inactive. The outcome in assay [7], in assay [8], in assay [9], in [10], in assay [11] and in assay [12] was inactive. Also, the result in assay [13], in assay [14], in assay [15], in assay [16], in [17] and in assay [18] was inactive. Moreover, the outcome in assay [19] and in assay [20] was inactive.

One may read the AC50 as the concentration giving half of the maximal activity seen. As for `O=C(NS(=O)(=O)/C=C/c1cccs1)c1ccc(F)cc1Br`, the outcome in assay [1], in [2], in assay [4], in assay [5], in assay [6] and in assay [7] was inactive. The outcome in assay [10], in assay [11], in assay [12], in [13], in assay [14] and in assay [16] was inactive. The outcome in assay [17], in assay [18], in [19] and in assay [20] was inactive. Also, the AC50 is 5.22 µM (active) in [3], 0.061 µM (active) in assay [8], 30.9 µM (active) in [9] and 6.17 µM (active) in [15].

For the molecule `CCCCc1nc2cccnc2n1Cc1ccc(-c2ccccc2-c2nnn[nH]2)cc1`, the result in assay [1], in assay [2], in assay [3], in [4], in assay [5] and in [6] was inactive. Also, the result in [7], in [8], in assay [10], in assay [11], in [12] and in assay [13] was inactive. Besides, the result in assay [14], in assay [16], in assay [17], in [18], in [19] and in assay [20] was inactive. Also, the AC50 in [9] is 32 µM (active); in [15], 18.7 µM (active).

`CC(=O)O`: the outcome in [1], in [2], in [3], in assay [4], in assay [5] and in assay [6] was inactive. The outcome in assay [7], in [8], in assay [9], in assay [10], in [11] and in assay [12] was inactive. The result in assay [13], in [14], in [16], in assay [17], in assay [18] and in assay [19] was inactive. For the same molecule, the outcome in assay [20] was inactive. Further, the AC50 in [15] was 31.2 µM (active).

On to `CCCCOC(=O)CCCCC(=O)OCCCC`, for which the outcome in assay [1], in [2], in assay [3], in assay [4], in assay [5] and in [6] was inactive. Besides, the outcome in [7], in assay [8], in assay [9], in assay [10], in [11] and in [12] was inactive. Further, the result in assay [13], in assay [14], in [15], in [16], in [17] and in assay [18] was inactive. Further, the outcome in assay [19] and in assay [20] was inactive.

With `OCC(CO)n1cnc(-c2ccc(F)cc2)c1-c1ccnc(Oc2ccccc2)n1`, the outcome in assay [1], in assay [2], in [3], in assay [4], in assay [5] and in assay [6] was inactive. Further, the result in [7], in assay [8], in assay [9], in assay [10], in [12] and in assay [13] was inactive. Further, the outcome in assay [14], in [15], in [17], in assay [18] and in assay [19] was inactive. Besides, the AC50 in [11] was 2.33 µM (active); in assay [16], 0.148 µM (active); in [20], 0.909 µM (active).

On to `CCN(CC)CCOc1ccc(C(=C(Cl)c2ccccc2)c2ccccc2)cc1`, for which the AC50 in [1] is 30.6 µM (active); in assay [2], 33 µM (active); in assay [3], 15 µM (active); in [4], 31.5 µM (active); in assay [5], 25.9 µM (active); in assay [6], 28 µM (active). The AC50 is 31.8 µM (active) in [8]; 14.4 µM (active) in [9]; 31.1 µM (active) in assay [10]; 31.6 µM (active) in assay [11]; 12.1 µM (active) in [12]; 13 µM (active) in assay [14]. Also, the AC50 in assay [15] was 0.123 µM (active); in assay [16] it was 10.4 µM (active); in assay [17] it was 11.6 µM (active); in assay [18], 13.6 µM (active); in [19], 13 µM (active); in [20] it was 13.2 µM (active). For the same molecule, the outcome in assay [7] and in assay [13] was inactive.
